The other results are listed elsewhere or left out. The hit rate among all sequences tested is not known here.
Target: furin, P09958
Test: furin cleavage Z-score vs untreated control; higher = more cleavage, active = 3.5 or more, inactive = 1 or less, 8 variable residues between constant flanks
Procedure, shortened: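 Peptides 8 residues long, fused to a cDNA oligonucleotide, were fixed to magnetic beads by the N-terminus and exposed to purified furin. The 0.01 ml reactions contained 50 mM HEPES pH 7.5 with CaCl2 and NaCl at 1:10 enzyme:substrate and ran 7.5, 15 or 30 min. For the cleavage Z-score, log counts of sequenced released DNA were compared with furin-free reactions, lowess-adjusted and scaled by median absolute deviation.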

Chain of furin, P09958 (P09958 whole entry): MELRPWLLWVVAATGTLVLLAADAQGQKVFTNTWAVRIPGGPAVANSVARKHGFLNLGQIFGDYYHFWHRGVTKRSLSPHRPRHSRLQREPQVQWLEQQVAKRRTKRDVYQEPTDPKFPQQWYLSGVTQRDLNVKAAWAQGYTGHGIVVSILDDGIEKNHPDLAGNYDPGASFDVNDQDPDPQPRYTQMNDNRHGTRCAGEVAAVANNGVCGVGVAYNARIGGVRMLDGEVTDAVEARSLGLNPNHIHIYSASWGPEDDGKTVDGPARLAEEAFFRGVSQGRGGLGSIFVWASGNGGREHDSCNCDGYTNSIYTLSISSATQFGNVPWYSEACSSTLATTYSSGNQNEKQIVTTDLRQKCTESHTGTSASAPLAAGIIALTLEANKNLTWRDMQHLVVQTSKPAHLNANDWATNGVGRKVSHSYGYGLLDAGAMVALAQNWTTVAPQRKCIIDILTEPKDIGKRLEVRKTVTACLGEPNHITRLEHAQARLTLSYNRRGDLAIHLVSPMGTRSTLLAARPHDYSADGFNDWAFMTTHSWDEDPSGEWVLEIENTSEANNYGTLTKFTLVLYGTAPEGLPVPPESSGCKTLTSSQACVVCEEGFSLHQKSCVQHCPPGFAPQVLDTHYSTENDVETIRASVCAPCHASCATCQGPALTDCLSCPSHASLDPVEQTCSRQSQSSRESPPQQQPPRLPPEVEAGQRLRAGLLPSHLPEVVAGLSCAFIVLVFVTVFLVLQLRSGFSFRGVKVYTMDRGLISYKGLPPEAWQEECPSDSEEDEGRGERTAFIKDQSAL

Row | Sequence | furin cleavage Z-score (7.5 min) | furin cleavage Z-score (15 min) | furin cleavage Z-score (30 min)
1 | CAEVPCHRPCAGNASASA [HC2420] | 0.0318 (inactive) | 0.651 (inactive) | 0.47 (inactive)
2 | CAIMFAPTLWAGNASASA [HC1577] | -1.61 (inactive) | -2.05 (inactive) | 0.617 (inactive)
3 | CASPVFTDNSAGNASASA [HC764] | -0.427 (inactive) | 0.197 (inactive) | -1.76 (inactive)
4 | CAAWDMMMNWAGNASASA [HC320] | 1.05 | 0.73 (inactive) | -0.468 (inactive)
5 | CAPEECSQHLAGNASASA [HC1679] | 1.99 | 1.43 | 0.965 (inactive)
6 | CAGEIPFYGKAGNASASA [HC846] | 1.57 | -1.54 (inactive) | -0.341 (inactive)
7 | CAIEANLLWRAGNASASA [HC1274] | 0.45 (inactive) | 0.419 (inactive) | 0.862 (inactive)
8 | CAREYRGQRSAGNASASA [FS-705] | -0.292 (inactive) | 2.01 | 0.594 (inactive)
9 | CASASRGPRSAGNASASA [FS-1078] | 4.05 (active) | 4.67 (active) | 4.87 (active)
10 | CARAERGPRSAGNASASA [FS-1058] | 3.99 (active) | 4.52 (active) | 4.09 (active)
11 | CAAKARGPRSAGNASASA [FS-745] | 11 (active) | 9.83 (active) | 7.42 (active)
12 | CAVGKRQPRSAGNASASA [FS-1176] | 10.8 (active) | 10.9 (active) | 8.62 (active)
13 | CAATPPGSVTAGNASASA [HC835] | -1.05 (inactive) | -0.0418 (inactive) | -0.602 (inactive)
14 | CAFVGAGLAGAGNASASA [HC1075] | -0.934 (inactive) | -0.739 (inactive) | -0.847 (inactive)
15 | CAVVCCSFSYAGNASASA [HC2047] | 0.639 (inactive) | -0.617 (inactive) | -0.397 (inactive)
16 | CATKLLLAVFAGNASASA [HC605] | 1.92 | 3.24 | 0.635 (inactive)
17 | CASTPCSAHMAGNASASA [HC2566] | -0.903 (inactive) | 0.0563 (inactive) | 1.83
18 | CAAMTPTVATAGNASASA [HC281] | 0.668 (inactive) | 1.6 | -0.149 (inactive)
19 | CAERHRQTRSAGNASASA [FS-763] | 6.53 (active) | 6.61 (active) | 4.64 (active)
20 | CAQTSRNTRSAGNASASA [FS-184] | 9.04 (active) | 11.5 (active) | 9.02 (active)
21 | CATHSIKKRSAGNASASA [FS-1574] | 8.84 (active) | 7.91 (active) | 7.4 (active)
22 | CASASHKKRSAGNASASA [FS-867] | 3 | 2.31 | 3.6 (active)
23 | CAQTSRSNRFAGNASASA [FS-852] | 0.217 (inactive) | -0.984 (inactive) | 0.464 (inactive)
24 | CASVCCSMSYAGNASASA [HC1997] | -0.28 (inactive) | -0.316 (inactive) | -0.657 (inactive)
25 | CAAREVPCHRAGNASASA [HC2423] | 0.147 (inactive) | 1.34 | 1.67
26 | CAPGAKQNVQAGNASASA [HC363] | -0.22 (inactive) | -0.957 (inactive) | -0.643 (inactive)
27 | CASCGGVVLVAGNASASA [HC569] | -1.44 (inactive) | -0.138 (inactive) | -1.42 (inactive)

Reference: the supplement of paper PMC3545927
